Assay [1] is described as follows: AP1 Signaling Pathway (AID 357).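 Also: ME-180 reporter cells stimulated with EGF at its EC50 level; % is scaled to controls: 0 for no effect and ±100 for the full control effect.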 Conditions: ME-180 (cervical carcinoma) AP-1-bla reporter, EGF-induced, beta-lactamase ratio, 5 h. The method in brief: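 Titration-series screen for positive or negative modulators of EC50 EGF-induced signaling in ME-180 cells carrying an AP-1-driven beta-lactamase reporter. After 5 hours at 37 degrees Celsius, CCF4 460nm/530nm emission ratio gave %Activity; AC50 values derived.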

The target in assay [2] is Cytochrome P450 1A2 (Homo sapiens) (UniProt P05177). The assay can be described thus: p450-cyp1a2 (AID 410; calls by dose curve; also: potency is read from the fitted curve at half-maximal effect;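 as to activity change, negative = inhibition: -100% = full effect of reference inhibitor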). Conditions: recombinant CYP1A2, luciferin-ME demethylation, luminescence; series mostly up to 25.6 µM. The essentials:
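Inhibition was calculated relative to 57 uM furafylline (full inhibition). The reaction used human CYP1A2 at 20nM with Luciferin-ME at its Km, 100uM, driven by an NADPH-regenerating system for 60 min at room temperature.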

The nature of assay [3]: NFAT Signaling Pathway (AID 444).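 Also: carbachol stimulus at about its EC50 of 1 µM final; % is scaled to controls: 0 for no effect and ±100 for the full control effect.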 Conditions: Jurkat NFAT-bla M1, carbachol, beta-lactamase ratio, 5 h. The essentials:
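Read-out: CCF4 FRET ratio (460 nm/530 nm) after 1 h RT dye loading, used for %activity and AC50 from titration series. Cells: Jurkat NFAT-β-lactamase/M1 line, treated with compound plus 1 uM carbachol for 5 h, 37 °C.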

In assay [4] the target is Lysosomal acid glucosylceramidase (Homo sapiens) (UniProt P04062). The assay can be described thus: Glucocerebrosidase-p2 (AID 348; in the data active = potency below about 10 µM; also: potency is read from the fitted curve at half-maximal effect). The conditions noted are these: purified GBA, blue fluorogenic substrate, 40 min. The method in brief: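 Compounds titrated from 0.6 nM upwards against 0.2 nM enzyme in pH 5.9 citric acid/KH2PO4, taurocholate, tween-20; blue fluorogenic substrate 80 uM, 40 min room temperature, stopped and read Ex 365/Em 440 for AC50.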

Molecules are shown by their SMILES. Several values for one entry are separate records, joined by “and”; a condition that tells them apart may be missing. Equal entries are not always repeated. Inconclusive results are not listed. Where a structure was tested more than once in an assay, its records may differ in their call. Activity calls are given as the source filed them. Unless noted, calls follow the shape of the dose curve; as a rule, active = well fitted curve in either direction with a large enough effect (not every such curve was filed as active); inconclusive = small, poorly fitted or top-dose-only effect, or another doubt; inactive = flat fitted curve, though single readings scatter. A value given as a limit tells only on which side of the number the result lay.

Cytochrome P450 1A2 (Homo sapiens), sequence (P05177 whole entry, looked up): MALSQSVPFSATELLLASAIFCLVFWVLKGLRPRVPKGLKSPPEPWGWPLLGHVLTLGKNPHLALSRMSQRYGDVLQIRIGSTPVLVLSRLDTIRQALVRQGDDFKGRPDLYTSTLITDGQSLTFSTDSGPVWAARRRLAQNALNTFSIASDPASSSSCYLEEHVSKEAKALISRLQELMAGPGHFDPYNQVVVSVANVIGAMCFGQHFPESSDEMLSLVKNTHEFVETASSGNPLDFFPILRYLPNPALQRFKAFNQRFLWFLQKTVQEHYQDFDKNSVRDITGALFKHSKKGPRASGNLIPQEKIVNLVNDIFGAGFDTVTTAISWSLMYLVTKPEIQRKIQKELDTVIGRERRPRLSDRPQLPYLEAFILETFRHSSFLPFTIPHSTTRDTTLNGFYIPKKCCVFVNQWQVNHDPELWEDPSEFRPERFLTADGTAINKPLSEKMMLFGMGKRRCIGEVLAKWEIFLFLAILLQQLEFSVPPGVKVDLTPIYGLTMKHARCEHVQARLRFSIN
Lysosomal acid glucosylceramidase (Homo sapiens), sequence (P04062 whole entry, looked up): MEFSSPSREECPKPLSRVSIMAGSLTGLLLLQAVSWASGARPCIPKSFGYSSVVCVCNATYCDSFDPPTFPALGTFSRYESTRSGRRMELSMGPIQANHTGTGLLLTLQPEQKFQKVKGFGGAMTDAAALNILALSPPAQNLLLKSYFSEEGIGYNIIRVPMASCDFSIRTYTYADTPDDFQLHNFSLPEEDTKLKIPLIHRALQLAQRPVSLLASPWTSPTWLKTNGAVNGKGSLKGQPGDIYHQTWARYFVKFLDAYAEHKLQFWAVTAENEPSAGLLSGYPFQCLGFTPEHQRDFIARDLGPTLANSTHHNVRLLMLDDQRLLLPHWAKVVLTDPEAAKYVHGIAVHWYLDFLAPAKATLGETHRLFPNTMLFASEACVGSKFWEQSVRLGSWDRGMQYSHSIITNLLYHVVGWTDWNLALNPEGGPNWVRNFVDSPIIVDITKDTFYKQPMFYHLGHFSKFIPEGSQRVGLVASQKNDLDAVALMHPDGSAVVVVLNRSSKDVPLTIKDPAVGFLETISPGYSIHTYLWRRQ

Consider `C[C@@H]1C[C@H]2[C@@H]3C[C@H](F)C4=CC(=O)C=C[C@]4(C)[C@@]3(F)[C@@H](O)C[C@]2(C)[C@@]1(O)C(=O)CO`, for which the activity change, negative = inhibition in assay [1] (at 17.2 µM (top of the series)) was -11.1% (inactive).
On to `O=C(CCCN1CCN(c2ccccn2)CC1)c1ccc(F)cc1`, for which, in assay [1] (at 17.2 µM (top of the series)), the activity change, negative = inhibition was 7.66% (inactive).
`CCC(=O)c1ccc(O)cc1`: the activity change, negative = inhibition in assay [1] (at 17.2 µM (top of the series)) was -4.26% (inactive).
As to `CC1=C(CC(=O)O)c2cc(F)ccc2/C1=C\c1ccc(S(C)(=O)=O)cc1`, in assay [1] (at 38 µM (top of the series)), the activity change, negative = inhibition is 11.6% (inactive). Besides, the Potency in assay [2] is 12.6 µM (active).
As for `CC1=C(/C=C/C(C)=C/C=C/C(C)=C/C(=O)O)C(C)(C)CCC1`, in assay [1] (at 17.2 µM (top of the series)), the activity change, negative = inhibition was -14.6% (inactive).
Regarding `C#CCN(C)Cc1ccccc1`, the activity change, negative = inhibition in assay [1] (at 17.2 µM (top of the series)) was -4.72% (inactive) and 6.12% (inactive); in assay [1] (at 38 µM (top of the series)), 1.9% (inactive). Besides, in assay [2], the Potency entry was “inactive”.
With `Cc1ncc([N+](=O)[O-])n1CC(O)CCl` (stereo not given), the activity change, negative = inhibition in assay [1] (at 17.2 µM (top of the series)) is 0.517% (inactive).
On to `CCN(CC)CCOC(=O)C1(C2CCCCC2)CCCCC1`, for which the activity change, negative = inhibition in assay [1] (at 17.2 µM (top of the series)) was 21% (inactive); in assay [1] (at 38 µM (top of the series)) it was 20.8% (inactive); in assay [3] (at 17.2 µM (top of the series)), -68.8% (active); in assay [3] (at 38 µM (top of the series)), -63.7% (active).
`CC(=O)OCC(=O)[C@@]1(O)CC[C@H]2[C@@H]3CCC4=CC(=O)CC[C@]4(C)[C@H]3C(=O)C[C@@]21C`: the activity change, negative = inhibition in assay [1] (at 17.2 µM (top of the series)) is 0.362% (inactive).
In the case of `N=c1c[n+](N2CCOCC2)[n-]o1`, the figures for the activity change, negative = inhibition in assay [1] (at 17.2 µM (top of the series)), in assay [1] (at 38 µM (top of the series)) and in assay [3] (at 38 µM (top of the series)) were 18.9% (inactive), 9.68% (inactive) and 3.52% (inactive), respectively.
Turning to `CCCCN1CCCC[C@H]1C(=O)Nc1c(C)cccc1C`, the activity change, negative = inhibition in assay [1] (at 17.2 µM (top of the series)) was 0.542% (inactive). The Potency in assay [2] was 5.01 µM (active).
As for `Cc1c(Cl)cccc1Nc1ccccc1C(=O)O`, in assay [1] (at 17.2 µM (top of the series)), the activity change, negative = inhibition is -25.1% (inactive) and -19.5% (inactive). The Potency in assay [2] was 3.16 µM (active).
Regarding `CCCc1c(OCCCCc2nn[nH]n2)ccc(C(C)=O)c1O`, the activity change, negative = inhibition in assay [1] (at 17.2 µM (top of the series)) was -20.5% (inactive).
Regarding `Cc1cccc(Nc2cc(Cl)nc(SCC(=O)O)n2)c1C`, in assay [4], the Potency was > 11.4 µM (inactive). For the same molecule, in assay [1] (at 7.69 µM (top of the series)), the activity change, negative = inhibition was 3.12% (inactive). The Potency entry in assay [2] was “inactive”.
Regarding `CCCCOc1cc(C(=O)OCCN(CC)CC)ccc1N`, the activity change, negative = inhibition in assay [1] (at 17.2 µM (top of the series)) is -0.742% (inactive).
`C=Cc1c(C)c2cc3[nH]c(cc4nc(cc5nc(cc1[nH]2)C(C)=C5CCC(=O)O)C(CCC(=O)O)=C4C)c(C)c3C=C`: the activity change, negative = inhibition in assay [1] (at 38 µM (top of the series)) was -5.02% (inactive). For the same molecule, the Potency in assay [2] was 6.31 µM (active).
In the case of `CC(COc1ccccc1)NC(C)C(O)c1ccc(O)cc1` (stereo not given), the activity change, negative = inhibition in assay [1] (at 17.2 µM (top of the series)) is 9.92% (inactive).
In the case of `CNC(=O)Oc1ccc2c(c1)[C@]1(C)CCN(C)[C@@H]1N2C`, in assay [1] (at 17.2 µM (top of the series)), the activity change, negative = inhibition is 8.81% (inactive).
Consider `Cc1cc(N)c2ccccc2[n+]1CCCCCCCCCC[n+]1c(C)cc(N)c2ccccc21`, for which the activity change, negative = inhibition in assay [1] (at 17.2 µM (top of the series)) is -20.8% (inactive). Also, the Potency entry in assay [2] was “inactive and 10 µM (active) and 15.8 µM (active)”.
As to `CN1[C@@H]2CC(OC(=O)[C@H](CO)c3ccccc3)C[C@H]1[C@@H]1O[C@@H]12` (stereo not given in full), the activity change, negative = inhibition in assay [1] (at 17.2 µM (top of the series)) is -6.51% (inactive).
As for `Nc1ccc(S(=O)(=O)NC(=O)c2ccccc2)cc1`, the activity change, negative = inhibition in assay [1] (at 17.2 µM (top of the series)) is 13.8% (inactive) and 7.16% (inactive). For the same molecule, in assay [2], the Potency result is “inactive”.
Regarding `COc1ccc(Cl)cc1C(=O)NCCc1ccc(S(=O)(=O)NC(=O)NC2CCCCC2)cc1`, the activity change, negative = inhibition is -12.3% (inactive) and -19.5% (inactive) in assay [1] (at 17.2 µM (top of the series)); -26.7% (inactive) in assay [1] (at 38 µM (top of the series)). For the same molecule, the Potency entry in assay [2] is “inactive”.
On to `Cn1cc[nH]c1=S`, for which the activity change, negative = inhibition in assay [1] (at 17.2 µM (top of the series)) was -7.08% (inactive).
Take `Nc1cc(=O)[nH]c(N)n1`: the activity change, negative = inhibition in assay [1] (at 38 µM (top of the series)) was -5.58% (inactive). For the same molecule, the Potency result in assay [2] is “inactive”.
On to `CCCCN(CCCC)CCCOC(=O)c1ccc(N)cc1`, for which, in assay [1] (at 17.2 µM (top of the series)), the activity change, negative = inhibition is -6.24% (inactive) and -3.31% (inactive). Further, the Potency in assay [2] was 10 µM (active).
As for `c1ccc(CN(CC2=NCCN2)c2ccccc2)cc1`, in assay [1] (at 17.2 µM (top of the series)), the activity change, negative = inhibition was 6.18% (inactive) and 2.47% (inactive) and 4.31% (inactive). Also, the Potency entry in assay [2] is “inactive”.
As for `CC(C)NC[C@H](O)c1ccc(O)c(O)c1`, the activity change, negative = inhibition is 3.55% (inactive) and -12.3% (inactive) in assay [1] (at 17.2 µM (top of the series)); -3.34% (inactive) [middle of 4 runs] in assay [1] (at 38 µM (top of the series)).
As for `CN(C)CCOC(C)(c1ccccc1)c1ccccn1` (stereo not given), the activity change, negative = inhibition in assay [1] (at 17.2 µM (top of the series)) was 4.21% (inactive).
For `CC[C@H]1CN2CCc3cc(OC)c(OC)cc3[C@@H]2C[C@@H]1C[C@H]1NCCc2cc(OC)c(OC)cc21`, the activity change, negative = inhibition in assay [1] (at 17.2 µM (top of the series)) is -119% (active).
The same measure, in the same setting: for `CNCCC(Oc1ccc(C(F)(F)F)cc1)c1ccccc1` (stereo not given) the value was 21.9% (inactive).
As for `CCCCCCCCCCCCCCCC(=O)NCCO`, the activity change, negative = inhibition in assay [1] (at 38 µM (top of the series)) was 11.1% (inactive).
In the case of `c1ccc2c(CC3=NCCN3)cccc2c1`, the activity change, negative = inhibition in assay [1] (at 17.2 µM (top of the series)) was 14% (inactive) and 7.7% (inactive). Also, in assay [2], the Potency entry was “inactive”.
With `CCn1cc(C(=O)O)c(=O)c2cnc(N3CCNCC3)nc21`, in assay [1] (at 17.2 µM (top of the series)), the activity change, negative = inhibition is 8.66% (inactive) and 0.464% (inactive). The Potency result in assay [2] was “inactive”.
Regarding `OCC(O)CN1CCN(c2ccccc2)CC1` (stereo not given), in assay [1] (at 17.2 µM (top of the series)), the activity change, negative = inhibition is -1.76% (inactive).
On to `CCN(CC)CCNC(=O)c1cc(Cl)c(N)cc1OC`, for which the activity change, negative = inhibition was 0.248% (inactive) and 1.7% (inactive) in assay [1] (at 17.2 µM (top of the series)); 17% (inactive) in assay [1] (at 38 µM (top of the series)). In addition, the Potency in assay [2] was 15.8 µM (active).

The values are drawn from PubChem BioAssay (NCATS).
